Active and inactive are the calls of the source.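 Rule for the calls: active = activation curve reaches 40% at a concentration no higher than the top valid dose tested; inactive = signal falling instead of rising, plus the rest.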
Assay: cellular ROS inducers, fluorescent dye readout – U2OS cells, fluorescence, dry powder, dose response (AID 624441)
Conditions: U2OS ROS induction, H2DCF-DA fluorescence, stronger effect = higher value; at 19.5 µM unless noted

Max activation, inactive:
O=C(Nc1ccccc1)Nc1nc(SCc2ccccc2)ns1 -12% [at 10 µM]
Nc1nc(SCc2ccc(Cl)cc2Cl)ns1 43.7%
Cc1ccccc1CSc1n[nH]c(N)n1 26% [at 0.0195 µM]
O=C(Nc1nc(SCc2ccccc2)ns1)C1CCC1 11.4%
Cc1cccc(CSc2nsc(N)n2)c1 19.3% [at 1.2 µM]
Nc1nc(S(=O)(=O)Cc2ccccc2)ns1 20.7% [at 0.0195 µM]
Cc1ccccc1CSc1nnc(N)s1 9.38%
Nc1nc(SCc2ccc(F)cc2)ns1 27%
Nc1nc(SCc2ccccc2Cl)ns1 15.6% [at 0.0001 µM]
Nc1nc(SCc2ccccc2)ns1 18.5% [at 0.3 µM]
O=C(Nc1nc(SCc2ccccc2)ns1)C1CC=CCC1 (configuration not stated) 33.9% [at 38 µM]
Cc1ccccc1CSc1nsc(N)n1 36.4% [at 5 µM]

— PubChem BioAssay AID624441 (Broad Institute, 2012)
